Here are results for seven molecules from PubChem BioAssay (Tox21).

Assay [1] can be described thus: qHTS assay to identify small molecule agonists of the sonic hedgehog signaling (Shh) pathway (AID 1259368).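 Further: NIH/3T3-derived 3T3Gli1-Luc cells carrying a stable Gli1-driven firefly luciferase reporter; series mostly up to about 92 µM; nearly all actives have a fitted effect of over 15% in size.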 A digest of the protocol: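 Stable NIH/3T3 Gli1-Luc reporter clone; 24 hr cpd exposure after a 4 hr settling period; luminescence endpoint.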
A short description of assay [2]: qHTS assay to identify small molecule antagonists of the sonic hedgehog signaling (Shh) pathway (AID 1259369). Further: nearly all actives have a fitted effect of over 45% in size. Further: potency means the concentration at half of the fitted maximal effect. A digest of the protocol: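 Gli1 transcriptional reporter (firefly Luc) in NIH/3T3 background, conditioned-medium activated. 24hr exposure, luminescence endpoint.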
(qHTS replaces the single test concentration by a dilution series.)

In assay [3] the target is Estrogen receptor beta (Homo sapiens) (UniProt Q92731). Put plainly: qHTS assay to identify small molecule agonists of the estrogen receptor beta (ER-beta) signaling pathway (AID 1259377; active means well fitted activation curve with a large enough effect in the signal ratio in the repeat runs, not every such curve was filed as active; the % refers to the signal ratio). A digest of the protocol: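 Screening used GripTite ER-beta-UAS-bla cells held in 2% charcoal-stripped FBS medium. After overnight (16 hr) compound incubation at 37C, beta-lactamase activity was detected with a FRET substrate by fluorescence.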

For assay [4] the target is unchanged. Nature of the assay: qHTS assay to identify small molecule antagonists of the estrogen receptor beta (ER-beta) signaling pathway (AID 1259378; active means well fitted inhibition curve with a large enough effect in the signal ratio in the repeat runs, not every such curve was filed as active; the % refers to the signal ratio; further: potency means the concentration at half of the fitted maximal effect). The method in brief: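 ER-beta-UAS-bla HEK293T cells in 2% charcoal-stripped FBS medium treated with compound plus 1nM final 17-beta-estradiol for 16 hr at 37C. Beta-lactamase reporter read by FRET substrate fluorescence after 2 hours at room temperature.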

Assay [5] in a line: qHTS assay to identify small molecule agonists of the estrogen receptor beta (ER-beta) signaling pathway - cell viability counter screen (AID 1259380; active means well fitted curve in the direction sought with a large enough effect in the repeat runs; an effect the other way counts as inactive or inconclusive; further: nearly all actives have a fitted effect of over 30% in size; further: potency means the concentration at half of the fitted maximal effect). A digest of the protocol: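 In this qHTS counter screen, HEK293T cells carrying an ER-beta/UAS beta-lactamase reporter, grown in 2% charcoal-stripped FBS, received compound for 16 hr; ATP-based CellTiter-Glo luminescence was then read after 30 min at room temperature.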

The target of assay [6] is Androgen receptor (Homo sapiens) (UniProt P10275). Put plainly: qHTS assay to identify small molecule agonists of the androgen receptor (AR) signaling pathway in the presence of an antagonist (AID 1259381). Further: nearly all actives have a fitted effect of over 15% in size. The method in brief:
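AR antagonist background: nilutamide 3.0uM final. Cell line: MDA-kb2, MMTV-driven luciferase, responsive to both AR and GR. Exposure 16hr, 37C, no CO2; ONE-Glo luminescence.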

A short description of assay [7]: qHTS assay to identify small molecule antagonists of the estrogen receptor beta (ER-beta) signaling pathway - cell viability counter screen (AID 1259382; active means well fitted curve in the direction sought with a large enough effect in the repeat runs; an effect the other way counts as inactive or inconclusive; further: nearly all actives have a fitted effect of over 55% in size; further: potency means the concentration at half of the fitted maximal effect). The method in brief: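 HEK293T ER-beta-UAS-bla, 2% charcoal-stripped FBS; compounds + 1nM E2 16 hr 37C; CellTiter-Glo luminescence, 30 min RT.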
The target in assay [8] is Estrogen receptor (Homo sapiens) (UniProt P03372). Put plainly: qHTS assay to identify small molecule agonists of the estrogen receptor alpha (ER-alpha) signaling pathway in the presence of an antagonist (AID 1259383). Further: nearly all actives have a fitted effect of over 15% in size. Further: potency means the concentration at half of the fitted maximal effect. On activation: top concentration of the series differs between compounds. A digest of the protocol: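 ER-alpha agonism measured under antagonist challenge: 10.0nM ICI-182,780 (final) plus compound, 15 concentrations, 22hr, VM7Luc4E2 ERE-luciferase cells. Read by luminescence.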

Assay [9] in a line: qHTS assay to identify small molecule agonists of the estrogen receptor alpha (ER-alpha) signaling pathway in the presence of an antagonist - cell viability counter screen (AID 1259386; active means well fitted curve in the direction sought with a large enough effect in the repeat runs; an effect the other way counts as inactive or inconclusive;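 further: series mostly up to about 92 µM; cells exposed to compounds for 22 h at 37 °C before the viability read; nearly all actives have a fitted effect of over 30% in size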). A digest of the protocol:
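Steps: 5-day stripped-FBS culture; seed and incubate 24hr; add ICI-182,780 (10.0nM final); pin 15-point compound titration; incubate 22hr at 37C; add CellTiter-Fluor at 21hr; read fluorescence.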

Assay [10] addresses Progesterone receptor (Homo sapiens) (UniProt P06401). Put plainly: qHTS assay to identify small molecule agonists of the progesterone receptor (PR) signaling pathway (AID 1346784). Further: nearly all actives have a fitted effect of over 30% in size. The method in brief: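 Seed PR-UAS-bla HEK 293T cells (2% charcoal-stripped FBS), incubate 6 hr at 37C; add compounds in DMSO, 16 hr at 37C; add LiveBLAzer B/G substrate, 2 hr RT; read fluorescence intensity.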

For assay [11] the target is unchanged. Nature of the assay: qHTS assay to identify small molecule antagonists of the progesterone receptor (PR) signaling pathway (AID 1346795; active means well fitted inhibition curve with a large enough effect in the signal ratio in the repeat runs, not every such curve was filed as active; the % refers to the signal ratio; further: potency means the concentration at half of the fitted maximal effect). A digest of the protocol: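 Screening used a GripTite HEK293T line with PR-responsive UAS-beta-lactamase. Cells were challenged with compound in the presence of 1 nM R5020 final for 16 hr at 37C; B/G FRET substrate, 2 hr room temperature, fluorescence.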

The nature of assay [12]: qHTS assay to identify small molecule antagonists of the progesterone receptor (PR) signaling pathway - cell viability counter screen (AID 1346798; active means well fitted curve in the direction sought with a large enough effect in the repeat runs; an effect the other way counts as inactive or inconclusive; further: series mostly up to about 92 µM; nearly all actives have a fitted effect of over 50% in size). The method in brief:
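Measures cytotoxicity in parallel with the PR antagonist reporter read: HEK293T PR-UAS-bla cells get compound and R5020 for 16 hr, and remaining viable cells are quantified by CellTiter-Glo luminescence.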

A short description of assay [13]: qHTS assay to identify small molecule agonists of the progesterone receptor (PR) signaling pathway - cell viability counter screen (AID 1346799). Further: nearly all actives have a fitted effect of over 45% in size. Further: potency means the concentration at half of the fitted maximal effect. A digest of the protocol: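 Using the same plates as the PR reporter screen, HEK293T PR-UAS-bla cells received compounds for 16 hr at 37C and were then lysed with CellTiter-Glo; luminescence was read 30 min later at room temperature.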

A short description of assay [14]: qHTS assay to identify small molecule antagonists of the TGF-beta/Smad signaling pathway - cell viability counter screen (AID 1346824; active means well fitted curve in the direction sought with a large enough effect in the repeat runs; an effect the other way counts as inactive or inconclusive; further: nearly all actives have a fitted effect of over 50% in size). A digest of the protocol:
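SBE-bla HEK 293T cells, incubated overnight, then compound plus 0.25 ng/mL TGF-beta1 (stock added) for 5 hr at 37 C. Viability was read in the same wells by CellTiter-Glo luminescence after 30 min at room temperature.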

A short description of assay [15]: qHTS assay to identify small molecule agonists of the TGF-beta/Smad signaling pathway - cell viability counter screen (AID 1346829; active means well fitted curve in the direction sought with a large enough effect in the repeat runs; an effect the other way counts as inactive or inconclusive; further: top concentration of the series differs between compounds; nearly all actives have a fitted effect of over 45% in size). A digest of the protocol:
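Cytotoxicity counter screen: CellTiter-Glo luminescence (30 min, room temperature) measured in the SBE-bla HEK 293T reporter wells after 5 hr compound treatment at 37 C and the 2 hr substrate step.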

Assay [16] can be described thus: qHTS assay to identify small molecule agonists of the TGF-beta/Smad signaling pathway (AID 1346859; active means well fitted activation curve with a large enough effect in the signal ratio in the repeat runs, not every such curve was filed as active; the % refers to the signal ratio; further: series mostly up to about 77 µM). A digest of the protocol: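 Beta-lactamase reporter activity downstream of Smad binding elements was measured in stably transfected HEK 293T cells; compounds were incubated for 5 hr, substrate for 2 hr at room temperature.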
Assay [17] addresses Thyrotropin-releasing hormone receptor (Homo sapiens) (UniProt P34981). Nature of the assay: qHTS assay to identify small molecule antagonists of the thyrotropin-releasing hormone receptor (TRHR) signaling pathway (AID 1346877; active means well fitted inhibition curve with a large enough effect in the repeat runs, not every such curve was filed as active; further: series mostly up to about 51 µM). A digest of the protocol: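 Human TRHR in HEK293 cells; inhibition of the intracellular calcium rise triggered by 1 nM TRH was followed by fluorescence over 3 min. Compounds were run at 15 concentrations, three replicates each.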

Assay [18] can be described thus: qHTS assay to identify small molecule agonists of the androgen receptor (AR) signaling pathway in the presence of an antagonist - cell viability counter screen (AID 1259379; active means well fitted curve in the direction sought with a large enough effect in the repeat runs; an effect the other way counts as inactive or inconclusive; further: nearly all actives have a fitted effect of over 25% in size; further: potency means the concentration at half of the fitted maximal effect). A digest of the protocol: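 Counter screen for cell viability run in parallel with the AR agonist-mode luciferase assay. MDA-kb2 cells were co-treated with nilutamide (3.0uM final) and compounds, then incubated 16 hr at 37C, and CellTiter-Fluor fluorescence was measured.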

The nature of assay [19]: qHTS assay to identify small molecule agonists or antagonists of the thyroid stimulating hormone receptor (TSHR) signaling pathway - wild type cell line counter screen (AID 1259384). The method in brief: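 Wild-type Hek293 cells, 800/well, 18 h at 37C, then compound with Ro20-1724 for 30 min RT. cAMP by HTRF (cAMP-d2/anti-cAMP cryptate), 1 h RT, fluorescence read. 15 concentrations, triplicates.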

In assay [20] the target is Thyrotropin receptor (Homo sapiens) (UniProt P16473). Put plainly: qHTS assay to identify small molecule antagonists of the thyroid stimulating hormone receptor (TSHR) signaling pathway (AID 1259385). Further: nearly all actives have a fitted effect of over 20% in size. A digest of the protocol:
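TSHR-HEK293 cells (800/well) plated 18 h, then compounds with Ro20-1724 and TSH at 1.5 ng/mL final, 30 min at room temperature. cAMP quantified by HTRF (cAMP-d2/anti-cAMP-cryptate, 1 h); 15 concentrations in triplicate.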

Inconclusive results are not listed. More than one record can exist for a structure, and the calls need not agree. Activity calls are given as the source filed them. Unless noted, the call rests on the fitted dose curve.

Chain of Estrogen receptor (Homo sapiens) (P03372 whole entry, looked up): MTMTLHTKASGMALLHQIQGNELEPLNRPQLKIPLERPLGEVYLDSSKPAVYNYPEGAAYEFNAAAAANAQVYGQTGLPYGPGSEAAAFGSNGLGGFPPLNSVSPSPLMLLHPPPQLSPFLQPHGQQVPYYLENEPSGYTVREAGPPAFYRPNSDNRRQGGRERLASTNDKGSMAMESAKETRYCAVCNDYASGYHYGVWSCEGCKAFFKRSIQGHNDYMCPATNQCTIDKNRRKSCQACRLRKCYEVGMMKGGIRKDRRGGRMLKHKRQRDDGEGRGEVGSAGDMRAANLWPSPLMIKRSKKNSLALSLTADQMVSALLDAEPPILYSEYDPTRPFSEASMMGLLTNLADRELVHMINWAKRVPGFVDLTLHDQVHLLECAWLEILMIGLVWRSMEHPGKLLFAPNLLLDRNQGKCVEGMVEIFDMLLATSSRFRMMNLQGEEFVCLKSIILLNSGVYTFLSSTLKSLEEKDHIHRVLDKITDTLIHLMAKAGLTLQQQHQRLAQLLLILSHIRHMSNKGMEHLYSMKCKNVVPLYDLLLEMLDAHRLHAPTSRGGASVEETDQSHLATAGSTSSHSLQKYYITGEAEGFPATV
Chain of Thyrotropin-releasing hormone receptor (Homo sapiens) (P34981 whole entry, looked up): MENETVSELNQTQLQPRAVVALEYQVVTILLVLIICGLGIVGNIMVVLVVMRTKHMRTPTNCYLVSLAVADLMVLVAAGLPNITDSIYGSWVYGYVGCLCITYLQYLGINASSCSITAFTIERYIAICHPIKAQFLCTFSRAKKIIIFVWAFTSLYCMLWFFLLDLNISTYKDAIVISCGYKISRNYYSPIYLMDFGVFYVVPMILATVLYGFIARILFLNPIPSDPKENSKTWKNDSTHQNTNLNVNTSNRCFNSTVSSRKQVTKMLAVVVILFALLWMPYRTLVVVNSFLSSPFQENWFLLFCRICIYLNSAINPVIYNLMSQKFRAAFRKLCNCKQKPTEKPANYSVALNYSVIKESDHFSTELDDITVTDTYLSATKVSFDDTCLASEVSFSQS
Chain of Progesterone receptor (Homo sapiens) (P06401 whole entry, looked up): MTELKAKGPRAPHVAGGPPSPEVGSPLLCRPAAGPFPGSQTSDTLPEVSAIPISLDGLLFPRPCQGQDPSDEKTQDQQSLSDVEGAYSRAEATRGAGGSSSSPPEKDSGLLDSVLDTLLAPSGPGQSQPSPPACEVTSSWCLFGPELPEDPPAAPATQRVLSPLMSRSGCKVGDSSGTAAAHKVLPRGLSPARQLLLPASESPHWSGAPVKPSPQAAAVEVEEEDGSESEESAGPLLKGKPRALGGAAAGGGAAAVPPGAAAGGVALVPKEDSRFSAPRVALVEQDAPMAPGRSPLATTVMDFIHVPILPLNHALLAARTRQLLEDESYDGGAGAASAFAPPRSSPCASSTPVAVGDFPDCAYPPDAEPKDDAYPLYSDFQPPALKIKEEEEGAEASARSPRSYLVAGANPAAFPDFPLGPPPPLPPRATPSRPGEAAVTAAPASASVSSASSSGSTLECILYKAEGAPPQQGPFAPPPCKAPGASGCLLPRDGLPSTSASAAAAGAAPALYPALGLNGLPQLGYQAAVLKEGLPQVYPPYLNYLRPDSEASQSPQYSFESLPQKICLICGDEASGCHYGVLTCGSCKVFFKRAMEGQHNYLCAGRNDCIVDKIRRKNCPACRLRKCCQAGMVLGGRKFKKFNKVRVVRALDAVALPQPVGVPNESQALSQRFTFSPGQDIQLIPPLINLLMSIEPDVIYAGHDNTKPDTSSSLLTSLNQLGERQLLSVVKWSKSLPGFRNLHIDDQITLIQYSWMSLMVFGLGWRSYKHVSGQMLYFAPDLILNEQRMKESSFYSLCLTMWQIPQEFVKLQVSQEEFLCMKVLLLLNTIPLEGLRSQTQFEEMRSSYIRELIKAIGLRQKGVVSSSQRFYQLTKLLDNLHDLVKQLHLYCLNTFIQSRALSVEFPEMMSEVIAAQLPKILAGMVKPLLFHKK
Chain of Thyrotropin receptor (Homo sapiens) (P16473 whole entry, looked up): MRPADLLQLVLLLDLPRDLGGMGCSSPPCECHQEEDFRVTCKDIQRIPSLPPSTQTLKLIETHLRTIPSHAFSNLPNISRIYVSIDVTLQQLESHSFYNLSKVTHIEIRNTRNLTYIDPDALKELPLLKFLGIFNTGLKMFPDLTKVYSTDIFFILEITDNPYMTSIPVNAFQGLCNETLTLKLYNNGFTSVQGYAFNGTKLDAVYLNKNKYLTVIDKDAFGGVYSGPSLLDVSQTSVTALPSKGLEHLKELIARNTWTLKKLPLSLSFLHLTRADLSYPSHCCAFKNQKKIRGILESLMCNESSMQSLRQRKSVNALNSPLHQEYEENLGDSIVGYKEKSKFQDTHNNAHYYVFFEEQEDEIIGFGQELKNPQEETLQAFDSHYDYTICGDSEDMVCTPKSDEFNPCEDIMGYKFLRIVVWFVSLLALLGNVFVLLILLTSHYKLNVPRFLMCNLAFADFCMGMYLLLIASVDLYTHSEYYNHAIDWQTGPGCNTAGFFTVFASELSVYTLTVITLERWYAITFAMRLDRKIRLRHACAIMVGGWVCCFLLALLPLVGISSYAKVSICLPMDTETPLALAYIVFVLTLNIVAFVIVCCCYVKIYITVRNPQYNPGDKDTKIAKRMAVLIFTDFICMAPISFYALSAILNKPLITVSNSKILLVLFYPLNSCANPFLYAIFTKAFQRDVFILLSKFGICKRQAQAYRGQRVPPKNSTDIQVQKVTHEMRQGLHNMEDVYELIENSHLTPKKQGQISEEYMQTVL
Chain of Estrogen receptor beta (Homo sapiens) (Q92731 whole entry, looked up): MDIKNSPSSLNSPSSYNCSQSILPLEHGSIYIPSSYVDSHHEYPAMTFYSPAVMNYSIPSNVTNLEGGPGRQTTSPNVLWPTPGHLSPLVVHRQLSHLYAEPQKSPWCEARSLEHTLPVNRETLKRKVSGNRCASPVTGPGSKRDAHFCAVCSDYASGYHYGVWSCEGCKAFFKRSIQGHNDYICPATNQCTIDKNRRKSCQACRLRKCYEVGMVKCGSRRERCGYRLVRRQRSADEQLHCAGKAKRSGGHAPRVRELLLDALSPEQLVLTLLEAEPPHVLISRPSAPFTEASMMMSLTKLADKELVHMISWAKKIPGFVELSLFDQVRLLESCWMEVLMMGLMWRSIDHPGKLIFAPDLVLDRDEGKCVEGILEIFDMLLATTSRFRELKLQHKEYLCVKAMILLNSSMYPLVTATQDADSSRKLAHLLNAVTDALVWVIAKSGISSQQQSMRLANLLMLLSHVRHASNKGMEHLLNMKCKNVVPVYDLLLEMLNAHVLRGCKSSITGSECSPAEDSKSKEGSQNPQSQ
Chain of Androgen receptor (Homo sapiens) (P10275 whole entry, looked up): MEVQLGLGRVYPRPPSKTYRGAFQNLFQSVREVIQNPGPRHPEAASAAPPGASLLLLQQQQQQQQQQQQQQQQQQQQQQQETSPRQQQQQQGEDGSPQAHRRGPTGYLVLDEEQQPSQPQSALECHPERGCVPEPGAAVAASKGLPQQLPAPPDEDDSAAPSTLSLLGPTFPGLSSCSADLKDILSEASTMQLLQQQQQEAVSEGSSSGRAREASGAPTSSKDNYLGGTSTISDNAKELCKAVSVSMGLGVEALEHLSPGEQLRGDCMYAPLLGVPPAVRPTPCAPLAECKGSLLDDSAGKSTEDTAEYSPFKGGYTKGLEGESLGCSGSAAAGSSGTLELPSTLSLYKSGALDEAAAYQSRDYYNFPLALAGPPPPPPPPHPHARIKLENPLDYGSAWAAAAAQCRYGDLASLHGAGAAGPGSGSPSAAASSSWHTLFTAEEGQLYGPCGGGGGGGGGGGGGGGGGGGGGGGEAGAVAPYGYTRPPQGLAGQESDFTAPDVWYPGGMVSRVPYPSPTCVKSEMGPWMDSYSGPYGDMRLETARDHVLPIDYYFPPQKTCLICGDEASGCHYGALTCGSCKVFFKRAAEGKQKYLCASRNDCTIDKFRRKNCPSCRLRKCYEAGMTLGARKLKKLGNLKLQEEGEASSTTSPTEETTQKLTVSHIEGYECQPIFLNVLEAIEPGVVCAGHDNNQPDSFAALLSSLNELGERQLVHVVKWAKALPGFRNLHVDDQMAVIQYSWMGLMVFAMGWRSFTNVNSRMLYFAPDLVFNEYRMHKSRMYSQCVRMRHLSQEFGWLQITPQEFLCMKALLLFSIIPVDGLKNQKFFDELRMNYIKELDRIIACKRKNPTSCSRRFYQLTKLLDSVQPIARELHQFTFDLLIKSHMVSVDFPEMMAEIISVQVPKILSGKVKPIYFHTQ

In the case of `OCC1CCCO1` (stereo not given), the result in [1], in assay [16] and in assay [17] was inactive. In addition, the Potency entry in [2], in [3], in [4], in assay [5], in assay [6] and in assay [7] was “inactive” each time. Moreover, the Potency result in assay [8], in assay [9], in assay [10], in assay [11], in [12] and in [13] was “inactive” throughout. Besides, the Potency result in assay [14] and in [15] was “inactive” each time.
Turning to `C=C(C)C(=O)OCCC[Si](OC)(OC)OC`, the call in [1], in assay [19], in [20], in [16] and in assay [17] was inactive. Further, the Potency entry in [2], in [3], in assay [4], in assay [18], in assay [5] and in [7] was “inactive” in each case. In addition, the Potency result in assay [8], in assay [9], in assay [10], in [11], in assay [12] and in assay [15] was “inactive” throughout.
Take `CCCCC(CC)COC(=O)CCCCCCCC(=O)OCC(CC)CCCC` (stereo not given): the molecule was called inactive in assay [1], in [19], in [20], in assay [16] and in [17]. The Potency in assay [2] is 15.4 µM (active) and inactive; in assay [4], 12.2 µM (active) and inactive; in assay [18], 8.63 µM (active) and inactive; in assay [5] it was 15.4 µM (active); in [7], 30.6 µM (active) and inactive; in assay [11], 8.63 µM (active) and inactive. Moreover, the Potency in [13] was 54.5 µM (active) and inactive. The Potency entry in assay [3], in [9], in assay [10] and in assay [15] was “inactive” each time.
Turning to `OCC#CCO`, the result in [1], in assay [19], in [20], in assay [16] and in assay [17] was inactive. In addition, the Potency entry in [2], in [3], in assay [4], in assay [5], in assay [7] and in assay [9] was “inactive” throughout. The Potency result in assay [10], in assay [11], in [12], in [13] and in [15] was “inactive” in each case.
As to `ClC1=C(Cl)C(Cl)(Cl)C(Cl)=C1Cl`, the outcome in [1], in assay [19], in assay [20], in assay [16] and in [17] was inactive. The Potency entry in assay [2], in [3], in [4], in [5], in assay [7] and in assay [8] was “inactive” in each case. For the same molecule, the Potency result in assay [9], in [10], in assay [11], in assay [12], in [13] and in assay [14] was “inactive” in each case. For the same molecule, the Potency entry in assay [15] was “inactive”.
As for `O=[N+]([O-])c1cccc(Cl)c1`, the outcome in assay [1], in assay [19], in [20], in [16] and in [17] was inactive. Moreover, the Potency result in [2], in assay [3], in [4], in [18], in assay [5] and in assay [7] was “inactive” each time. Also, the Potency result in [9], in [10], in assay [11], in assay [12], in assay [13] and in [14] was “inactive” in each case. For the same molecule, the Potency entry in [15] is “inactive”. In assay [8], the Potency was 67.4 µM (active) and inactive.
As to `C[C@@H](O)[C@H]1C(=O)N2C(C(=O)O)=C(S[C@@H]3CN[C@H](C(=O)N(C)C)C3)[C@H](C)[C@H]12`, the result in assay [1], in assay [19], in assay [20] and in assay [16] was inactive. Moreover, the Potency result in assay [2], in [3], in assay [4], in assay [18], in [5] and in assay [7] was “inactive” in each case. The Potency entry in [9], in assay [10], in assay [11], in [12], in assay [13] and in assay [14] was “inactive” each time. Moreover, in assay [15], the Potency result was “inactive”.
